Test results: PubChem BioAssay (NCATS)
Activity calls are given as the source filed them. Calls come from the whole dose curve; as a rule, active = well fitted curve in the direction sought with a large enough effect; inactive = no such curve, though single readings can be large or run the other way.

The compounds below were run against Alpha-galactosidase (Coffea arabica) (UniProt Q42656) (assay: Counterscreen for Glucocerebrosidase Inhibitors: qHTS Assay for Coffee Bean alpha-Galactosidase at pH 5.9 (AID 998)). Conditions: coffee bean alpha-galactosidase enzyme assay; series mostly up to 76.9 µM.
How it was run: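 Enzyme 2 nM + cpd (0.7 nM–77 uM titration) + 4-MU-alpha-Gal 80 uM, pH 5.9 citrate/Tween-20, RT 20 min, NaOH/glycine stop pH 10, fluor 365/440. Normalized to no-enzyme and full-activity controls; Hill-fit AC50.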

Chain of Alpha-galactosidase (Coffea arabica) (Q42656 whole entry, looked up): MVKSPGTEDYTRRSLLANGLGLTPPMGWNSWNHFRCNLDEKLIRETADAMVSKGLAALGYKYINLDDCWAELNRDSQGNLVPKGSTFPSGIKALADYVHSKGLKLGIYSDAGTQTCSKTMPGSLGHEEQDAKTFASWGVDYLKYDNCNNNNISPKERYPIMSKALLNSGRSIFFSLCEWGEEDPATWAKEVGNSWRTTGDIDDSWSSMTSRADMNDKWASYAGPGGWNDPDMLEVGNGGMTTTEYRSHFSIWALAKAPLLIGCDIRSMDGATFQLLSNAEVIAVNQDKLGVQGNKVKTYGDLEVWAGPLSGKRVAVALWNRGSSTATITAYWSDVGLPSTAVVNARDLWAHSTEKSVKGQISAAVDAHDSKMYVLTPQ

Q: With `Cc1cnc(C(=O)NCCc2ccc(S(=O)(=O)NC(=O)NC3CCCCC3)cc2)cn1` as the compound, how does the outcome read?
A: inactive

Q: With `CCCCc1oc2ccccc2c1C(=O)c1cc(I)c(OCCN(CC)CC)c(I)c1` as the compound, how does the outcome read?
A: inactive

Q: With `COC(=O)Nc1nc2ccc(C(=O)c3cccs3)cc2[nH]1` as the compound, how does the outcome read?
A: inactive

Q: For `O=NN(CCCl)C(=O)NCCCl`, which outcome is on record?
A: inactive

Q: How did the outcome turn out when `NS(=O)(=O)c1cc2c(cc1Cl)NC=NS2(=O)=O` was run?
A: inactive

Q: How did the outcome turn out when `CCN(CC)C(=S)SSC(=S)N(CC)CC` was run?
A: inactive

Q: Which outcome does the source give for `CN[C@H]1CC[C@@H](c2ccc(Cl)c(Cl)c2)c2ccccc21` here?
A: inactive

Q: With `CNCCCC1c2ccccc2C=Cc2ccccc21` as the compound, how does the outcome read?
A: inactive

Q: With `O=C(CCCN1CCC(O)(c2ccc(Cl)cc2)CC1)c1ccc(F)cc1` as the compound, how does the outcome read?
A: inactive

Q: How did the outcome turn out when `Clc1ccc2c(c1)C(N1CCNCC1)=Nc1ccccc1O2` was run?
A: inactive

Q: `CN(C)CC/C=C1\c2ccccc2COc2ccccc21` was tested. Which outcome did it give?
A: inactive

Q: For `CN(C)CCCN1c2ccccc2CCc2ccc(Cl)cc21`, which outcome is on record?
A: inactive

Q: How did the outcome turn out when `Cc1[nH]c(=O)c(C#N)cc1-c1ccncc1` was run?
A: inactive

Q: Which outcome does the source give for `CC[N+](C)(C)c1cccc(O)c1` here?
A: inactive

Q: How did the outcome turn out when `COc1ccc(Cl)cc1C(=O)NCCc1ccc(S(=O)(=O)NC(=O)NC2CCCCC2)cc1` was run?
A: inactive

Q: `CC(=O)N[C@@H](CS)C(=O)O` was tested. Which outcome did it give?
A: inactive
